Data published in PubChem BioAssay (NCI).
About 83,000 compounds went through this panel and 20% of them were active in at least one assay; those are over-represented in the sample as a whole.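 Testing used 96-well plates and a 48-hour single-concentration exposure. Example: -40 means 40% of the starting cells died.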 A number with no mark means an inactive call. Active and inactive are the calls of the source. The calls were made as follows: active = growth percent below 10; inactive = the rest.

Experiments:
Assay in all cases: NCI-60 one-dose screen, 48 h (100 = growth as untreated, 0 = no growth, -100 = all killed)
SR leukemia = settings: 10 µM unless noted
RPMI-8226 leukemia = settings: 10 µM unless noted
OVCAR-8 ovarian = settings: 10 µM unless noted
OVCAR-5 ovarian = settings: 10 µM unless noted
OVCAR-4 ovarian = settings: 10 µM unless noted
SK-OV-3 ovarian = settings: 10 µM unless noted
IGROV1 ovarian = settings: 10 µM unless noted
OVCAR-3 ovarian = settings: 10 µM unless noted
NCI/ADR-RES ovarian = settings: 10 µM unless noted
T-47D breast = settings: 10 µM unless noted
BT-549 breast = settings: 10 µM unless noted
MDA-MB-435 melanoma = settings: 10 µM unless noted
SW-620 colon = settings: 10 µM unless noted
MCF7 breast = settings: 10 µM unless noted
HCT-116 colon = settings: 10 µM unless noted
HCC-2998 colon = settings: 10 µM
KM12 colon = settings: 10 µM unless noted

SMILES | growth (SR leukemia) | growth (RPMI-8226 leukemia) | growth (OVCAR-8 ovarian) | growth (OVCAR-5 ovarian) | growth (OVCAR-4 ovarian) | growth (SK-OV-3 ovarian) | growth (IGROV1 ovarian) | growth (OVCAR-3 ovarian) | growth (NCI/ADR-RES ovarian) | growth (T-47D breast) | growth (BT-549 breast) | growth (MDA-MB-435 melanoma) | growth (SW-620 colon) | growth (MCF7 breast) | growth (HCT-116 colon) | growth (HCC-2998 colon) | growth (KM12 colon)
Cc1cnc(Nc2ccc(OCCN3CCCC3)cc2)nc1Nc1cccc(S(=O)(=O)NC(C)(C)C)c1 | -11.4% (active) | -33.8% (active) | 3.89% (active) | 7.41% (active) | 26.3% | -86.8% (active) | -11.8% (active) | 28.2% | 30.5% | 12.5% | -0.344% (active) | 13.5% | -21.3% (active) | 0.924% (active) | 1.03% (active) | -25.9% (active) | 5.75% (active)
CCN(CCO)CCCOc1ccc2c(Nc3cc(CC(=O)Nc4cccc(F)c4)[nH]n3)ncnc2c1 | 12.3% | 72.5% | 49.8% | 20.7% | 48.4% | 68.3% | 16.4% | 44.4% | 70.7% | 19.6% | 54.7% | 11.1% | 15.6% | 6.03% (active) | 11.1% | 4.66% (active) | 15.9%
Cc1cc(Nc2ncc(Cl)c(Nc3ccccc3S(=O)(=O)C(C)C)n2)c(OC(C)C)cc1C1CCNCC1 | -44.7% (active) | -56.7% (active) | -67.2% (active) | -96.6% (active) | -89.2% (active) | -32.2% (active) | -72.2% (active) | -96.4% (active) | -60.6% (active) | -77.7% (active) | -78.4% (active) | -100% (active) | -92.7% (active) | -73.7% (active) | -97.5% (active) | -93% (active) | -95.8% (active)
C=CC(=O)N1CCC[C@@H](n2nc(-c3ccc(Oc4ccccc4)cc3)c3c(N)ncnc32)C1 | 50.3% | 42.1% | 40.1% | 81.7% | 60.6% | -2.8% (active) | 7.56% (active) | 66.3% | 46.4% | 0.0664% (active) | 34.6% | 59.6% | 95.2% | 52.6% | 59.8% | 103% | 53.6%
Cc1ccc(C(=O)Nc2ccc(CN3CCN(C)CC3)c(C(F)(F)F)c2)cc1C#Cc1cnc2cccnn12 | -28.2% (active) | -45.5% (active) | -95.8% (active) | -81.9% (active) | -76.2% (active) | -94% (active) | -65.5% (active) | -95.9% (active) | -49.1% (active) | -70.9% (active) | -97.7% (active) | -98.2% (active) | -87.6% (active) | -74.1% (active) | -85.3% (active) | -91.8% (active) | -91.3% (active)
C[C@]12O[C@H](C[C@]1(O)CO)n1c3ccccc3c3c4c(c5c6ccccc6n2c5c31)CNC4=O | -14.4% (active) | -41.3% (active) | -32.5% (active) | 4.92% (active) | -23% (active) | -46.3% (active) | -26.3% (active) | 0.931% (active) | -38.1% (active) | -24.4% (active) | -68.5% (active) | -80.1% (active) | 3.8% (active) | -55.2% (active) | 0.7% (active) | -49.6% (active) | -18.5% (active)
Cc1cc(Nc2cc(N3CCN(C)CC3)nc(/C=C/c3ccccc3)n2)n[nH]1 | -13.6% (active) | 28.3% | 36.1% | 13.2% | 41% | 3.69% (active) | -30.7% (active) | 43.8% | 15.7% | -24.7% (active) | 8.9% (active) | 6.58% (active) | 0.289% (active) | 0.852% (active) | 0.937% (active) | -61.5% (active) | -16.9% (active)
COc1cccc(Nc2ncnn3ccc(CN4CC[C@@H](N)[C@H](O)C4)c23)c1 | 20.1% | 65.7% | 27.5% | 25.5% | 61% | -41.4% (active) | -19% (active) | 44.1% | 19.4% | -1.78% (active) | 48.3% | 75.6% | 88.4% | 58.8% | 21.9% | 77.1% | 14.1%
Cn1ncc(Cl)c1-c1cc(C(=O)N[C@H](CN)Cc2cccc(F)c2)sc1Cl | -29.6% (active) | -10.3% (active) | 15.5% | 35.3% | 35.6% | -12.8% (active) | -21.5% (active) | 31% | 28.6% | -24.7% (active) | -4.28% (active) | 4.34% (active) | 39.8% | -11.7% (active) | 12.8% | -78.2% (active) | 1.36% (active)
C=CC(=O)Nc1cccc(Nc2nc(Nc3ccc(N4CCN(C(C)=O)CC4)cc3OC)ncc2C(F)(F)F)c1 | 1.68% (active) | 16.8% | 18.9% | 13.4% | 10.5% | -18% (active) | -29.9% (active) | 19.5% | 21.3% | -5.01% (active) | 19.7% | 23.1% | 2.57% (active) | 4.41% (active) | 12% | 34.7% | 15.7%
CC/C(=C(/c1ccc(Cl)cc1)c1ccc(OCCN2CCCCC2)cc1)c1ccc(Cl)cc1 | 5.18% (active) | 76.3% | 81.4% | 79.9% | 63.9% | 83.7% | 91.7% | 78.7% | 84.9% | 43.9% | 85.9% | 86.4% | 65.2% | 26.6% | 61.3% | 89.4% | 69.2%
COc1cc(Nc2ncc3c(n2)-c2ccc(Cl)cc2C(c2c(F)cccc2OC)=NC3)ccc1C(=O)O | 5.63% (active) | 82.7% | 68.3% | 82.4% | 78.4% | 61.6% | 63.3% | 72.9% | 64.2% | 79.6% | 62.8% | 85.9% | 54.7% | 42.5% | 45.3% | 87.5% | 28.3%
Cn1cnc2c(F)c(Nc3ccc(Br)cc3F)c(C(=O)NOCCO)cc21 | 64.6% | 63.5% | 65.8% | 9.55% (active) | 55.9% | 50.2% | 27.6% | 106% | 69.1% | 81.9% | 81.7% | 32.5% | 21% | 87.3% | 19% | 0.38% (active) | 27.5%
Cc1nc2ccc(-n3ncc(C(=O)c4cc5ccccc5[nH]4)c3N)cc2[nH]1 | 14.6% | 45.2% | 41.9% | 65.9% | 71.1% | 49.6% | 37.2% | 63.2% | 66% | 34.9% | 54% | 62.8% | 43.7% | 44.2% | 27.1% | 68.8% | 17.3%
C[C@@H](Oc1cc(-c2cnn(C3CCNCC3)c2)cnc1N)c1c(Cl)ccc(F)c1Cl | -35.7% (active) | -43.3% (active) | -27.5% (active) | -28.7% (active) | -23.9% (active) | -39.4% (active) | -24.5% (active) | 6.67% (active) | 2.26% (active) | -65.8% (active) | -42.3% (active) | -90.6% (active) | -59.9% (active) | -66.1% (active) | -73.1% (active) | -73.2% (active) | -61.2% (active)
CCn1c(-c2nonc2N)nc2c(C#CC(C)(C)O)ncc(OC[C@H]3CCCNC3)c21 | 29.3% | 91.7% | 70.6% | 108% | 68.5% | 15% | 23.9% | 41.3% | 95.6% | 66.7% | 49.6% | 75.3% | 46.1% | 15.6% | 44.5% | 81.4% | 35.9%
CCOc1cc2ncc(C#N)c(Nc3ccc(F)c(Cl)c3)c2cc1NC(=O)/C=C/CN(C)C | -14% (active) | -34.6% (active) | -7.83% (active) | -3.14% (active) | -61.9% (active) | -5.87% (active) | -32.1% (active) | -82.7% (active) | 6.54% (active) | -41.1% (active) | -35.8% (active) | -87.2% (active) | -53.8% (active) | -41.7% (active) | -79.7% (active) | -49.2% (active) | -83.8% (active)
